# Compounds without any hit were thinned out: in the full panel of roughly 83,000, 20% have a hit.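 Single-concentration screen, 48 h exposure, 96-well plates. Endpoint: percent growth. Below 10 = active.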 Values without a mark were called inactive. The source made the active and inactive calls.
# Test system: SK-MEL-2 melanoma
# Assay: NCI-60 one-dose screen, 48 h (100 = growth as untreated, 0 = no growth, -100 = all killed)
# Settings: 10 µM unless noted
row,Compound,growth
1,COc1ccc(C(O)c2cc3c(N)c(C(=O)Nc4cccc(OC)c4)sc3nc2C)cc1 (stereo not drawn),22.6%
2,CCN(CC)S(=O)(=O)c1cccc([N+](=O)[O-])c1,93%
3,CCOC(=O)C1CC(=O)c2cc(OC)c(OC)cc2C1 (stereo not drawn),107%
4,c1ccc(CCSc2ncnc3nc[nH]c23)cc1,53.6%
5,O=S(=O)(NCCCNc1nccc(-c2c(-c3ccccc3)nc3occn23)n1)c1ccc(Cl)cc1,88.3%
6,Cc1nc2sc(C(=O)Nc3ccccc3)c(N)c2cc1C(=O)c1ccc(C(F)(F)F)cc1,101%
7,Nc1ncc(C#Cc2cncc(NC(=O)c3cccc(C(F)(F)F)c3)c2)c2cccnc12,5.81% (active)
8,CCCCCCCCCCCCCCCC(=O)OC[C@@]1(O)C[C@@]23CC[C@@H]4C(C)(C)CCC[C@@]4(C)[C@@H]2CC[C@H]1C3,105%
9,CC1(C)CN(c2cnc(C(=O)Nc3cc(F)cc4cccnc34)cn2)CCN1,99.8%
10,O=S(=O)(NCCCNc1nccc(-c2c(-c3ccc(F)c(O)c3)nc3sccn23)n1)c1ccc(F)cc1,-29.9% (active)
11,CC1(C)CN(Cc2ccccc2)CCN1Cc1ccccc1,103%
12,COc1ccc(Cn2nc(-c3ccccc3)c3c2CCc2cnoc2-3)cc1,111%
13,O=C(Nc1ccc2ncnc(Nc3ccc(Oc4cccc(F)c4)c(Cl)c3)c2c1)c1ccc(CN2CCOCC2)cc1,59.1%
14,O=C1/C(=C/c2ccc(O)cc2)COc2ccc(-c3ccccc3)cc21,66.9%
15,CCCCc1ccc(Nc2nnc(SCC(=O)NC(=O)NCC)s2)cc1,90.8%
16,Fc1ccccc1CSc1ncnc2nc[nH]c12,86.6%
17,COc1ccc(-c2cnnc3c(-c4cccc(C(F)(F)F)c4)cnn23)cc1,54.6%
18,CC(=O)Nc1ccc(C(=O)Nc2cc(-c3ccccc3)ccc2N)cc1,73.8%
19,Cc1ccc(C2CC(c3cccc(Nc4ccncc4)c3)=NN2c2ccc(Cl)cc2)cc1 (stereo not drawn),-74.8% (active)

row,Compound,growth
1,CC(C)[N+](C)(CCOC(COc1ccccc1)COc1ccccc1)C(C)C,87.1%
2,FC(F)(F)c1cccc(Oc2ccc(Nc3ncnc4ccc(OCCCN5CCOCC5)cc34)cc2Cl)c1,82.7%
3,COc1ccc(/C=C2\COc3ccc(-c4ccccc4)cc3C2=O)cc1O,-29.6% (active)
4,Cc1ccccc1-c1cc(Cc2ccc(F)cc2)c(=O)[nH]n1,122%
5,CC(=O)N1N=C(c2cccc(Nc3ccncc3)c2)CC1c1ccccc1 (stereo not drawn),100%
6,COc1cccc(/C=C2\COc3ccc(-c4ccccc4)cc3C2=O)c1,-46.4% (active)
7,O=C1NC(=S)NC(=O)C1=Cc1cccc(C=C2C(=O)NC(=S)NC2=O)c1,108%
8,Cc1ccc(/C=C/C(=O)c2ccc(N)cc2)c(C)c1,99%
9,FC(F)(F)Oc1cccc(-c2cc(NCCCCCCNc3cc(-c4cccc(OC(F)(F)F)c4)nc4ccc(N5CCCC5)cc34)c3cc(N4CCCC4)ccc3n2)c1,2.93% (active)
10,CS(=O)(=O)c1ccc(-c2cc3c(oc2=O)-c2ccccc2OC3O)cc1 (stereo not drawn),99.2%
11,O=C1c2cccnc2C(=O)c2nc3cc(N4CCN(C5CC5)CC4)ccc3nc21,-16.3% (active)
12,CN1CCN(CCCOc2ccc3ncnc(Nc4ccc(Oc5cccc(C(F)(F)F)c5)c(Cl)c4)c3c2)CC1,40.3%
13,COc1cc(/C=N/NC(=O)c2ccccc2Nc2cccc(C(F)(F)F)c2)ccc1O,136%
14,COc1ccc(/C=C/C(=O)c2ccc(Nc3ncnc4ccccc34)cc2)cc1OC,124%
15,COc1cc(C2CC(c3cccc(Nc4ccncc4)c3)=NN2c2ccccc2)cc(OC)c1OC (stereo not drawn),83.1%
16,COc1cccc(CCC(=O)c2cc3c(N)c(C(=O)Nc4cccc(Cl)c4C)sc3nc2C)c1,36.5%
17,COc1ccc(-c2nc(N/N=C/c3ccco3)nc(N3CCOCC3)c2C#N)cc1,91.4%
18,COc1ccc(C(=O)c2cc3c(N)c(C(=O)Nc4cccc5ccccc45)sc3nc2C)cc1,37.4%
19,C#CCn1cc(C=C2C(=O)NC(=S)NC2=O)c2cc(Cl)ccc21,89.1%

# Reference: PubChem BioAssay (NCI)
